The values below come from article PMC7862700, “An all-to-all approach to the identification of sequence-specific readers for epigenetic DNA modifications on cytosine”.

Experiment in all cases: DAPPL (digital affinity profiling via proximity ligation, sequencing); 10 mM Tris-HCl pH 7.5, 50 mM NaCl, 1 mM DTT, 4% glycerol, room temperature, 30 min; GST-TFs on glutathione beads, 16-mer random dsDNA library, 0.1% formaldehyde crosslink after washing; high values mean tight binding
The target in one assay is T1, FEV (Homo sapiens, UniProt Q99581 1-238).
T1 sequence: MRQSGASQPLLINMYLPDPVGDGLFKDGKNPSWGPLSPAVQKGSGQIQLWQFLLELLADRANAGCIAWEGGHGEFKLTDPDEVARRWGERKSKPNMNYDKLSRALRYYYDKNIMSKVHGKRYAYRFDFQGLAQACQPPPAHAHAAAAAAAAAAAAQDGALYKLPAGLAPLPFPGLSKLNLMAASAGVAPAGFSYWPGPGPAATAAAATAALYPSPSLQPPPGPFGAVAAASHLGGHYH
The conditions noted are these: protein: recombinant; tags: N-terminal GST; dsDNA, one strand shown. A digest of the protocol: (§1)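 Human transcription factors carrying a GST fusion were produced in yeast, bound to glutathione beads, tagged with DNA barcodes and pooled together with a tag-only sample. Each pool was held with 200 nmole of a random double-stranded 16-mer DNA library in Tris/NaCl/DTT/glycerol buffer for 30 min at room temperature, then washed, crosslinked in 0.1% formaldehyde, proximity-ligated with BsaI/T4 ligase (1 h, 37 °C), PCR-amplified and sequenced on an Illumina NextSeq500. Binding signal is the read frequency of each hexamer for a given factor divided by its frequency in the tag-only sample.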

The target in a further assay is ETV5 (Homo sapiens, UniProt P41161 1-510). The conditions noted are these: protein: recombinant; tags: N-terminal GST; dsDNA, one strand shown. A digest of the protocol:
as §1

The next assay addresses HSF1 (Homo sapiens, UniProt Q00613 1-529). The conditions noted are these: protein: recombinant; tags: N-terminal GST; chain copies: 3; dsDNA, one strand shown. In short, it runs like this: as §1
The target in a further assay is T2, SPIC (Homo sapiens, UniProt Q8N5J4 1-248).
T2 sequence: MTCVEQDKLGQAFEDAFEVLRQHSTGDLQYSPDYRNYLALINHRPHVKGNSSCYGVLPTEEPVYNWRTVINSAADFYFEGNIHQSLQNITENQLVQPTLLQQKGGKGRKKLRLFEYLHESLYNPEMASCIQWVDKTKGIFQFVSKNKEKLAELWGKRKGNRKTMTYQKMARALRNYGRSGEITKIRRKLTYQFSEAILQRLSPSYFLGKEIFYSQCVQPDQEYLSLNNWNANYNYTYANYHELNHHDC
The conditions noted are these: protein: recombinant; tags: N-terminal GST; dsDNA, one strand shown. A digest of the protocol:
as §1

For the next assay, the target named is ELF4 (Homo sapiens, UniProt Q99607 1-663). The conditions noted are these: protein: recombinant; tags: N-terminal GST; dsDNA, one strand shown. In short, it runs like this: as §1
Chain of ELF4 (Q99607 whole entry): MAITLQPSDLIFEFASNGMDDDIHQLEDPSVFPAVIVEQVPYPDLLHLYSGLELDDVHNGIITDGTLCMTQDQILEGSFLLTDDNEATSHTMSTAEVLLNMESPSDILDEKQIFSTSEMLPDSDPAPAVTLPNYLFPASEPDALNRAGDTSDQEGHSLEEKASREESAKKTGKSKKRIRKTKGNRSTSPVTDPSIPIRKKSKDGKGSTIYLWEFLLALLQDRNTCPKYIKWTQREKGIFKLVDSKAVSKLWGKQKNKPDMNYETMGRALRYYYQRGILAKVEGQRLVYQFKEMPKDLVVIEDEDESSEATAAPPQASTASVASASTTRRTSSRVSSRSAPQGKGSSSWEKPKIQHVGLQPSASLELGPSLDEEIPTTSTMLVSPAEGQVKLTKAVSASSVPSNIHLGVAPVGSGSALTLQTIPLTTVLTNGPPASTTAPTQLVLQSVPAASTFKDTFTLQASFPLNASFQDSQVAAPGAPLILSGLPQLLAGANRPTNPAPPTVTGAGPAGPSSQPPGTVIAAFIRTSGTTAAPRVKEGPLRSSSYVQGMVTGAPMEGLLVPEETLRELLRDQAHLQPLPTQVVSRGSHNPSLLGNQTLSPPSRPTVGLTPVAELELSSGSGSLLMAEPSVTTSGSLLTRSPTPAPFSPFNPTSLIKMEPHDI
Another assay deals with T3, ELK4 (Homo sapiens, UniProt P28324-2 1-405).
T3 sequence: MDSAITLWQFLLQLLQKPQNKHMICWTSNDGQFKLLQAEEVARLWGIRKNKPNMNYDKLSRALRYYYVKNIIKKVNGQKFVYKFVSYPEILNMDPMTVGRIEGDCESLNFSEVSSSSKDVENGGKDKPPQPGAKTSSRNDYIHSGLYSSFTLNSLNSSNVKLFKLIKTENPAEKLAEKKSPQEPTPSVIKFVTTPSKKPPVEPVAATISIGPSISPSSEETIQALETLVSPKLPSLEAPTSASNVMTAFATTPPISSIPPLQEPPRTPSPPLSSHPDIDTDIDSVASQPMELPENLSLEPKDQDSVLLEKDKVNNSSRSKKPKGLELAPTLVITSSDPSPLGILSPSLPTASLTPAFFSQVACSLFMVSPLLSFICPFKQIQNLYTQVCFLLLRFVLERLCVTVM
Conditions: protein: recombinant; tags: N-terminal GST; dsDNA, one strand shown. In short, it runs like this:
as §1

Another assay deals with T4, ETV2 (Homo sapiens, UniProt O00321 1-342).
T4 sequence: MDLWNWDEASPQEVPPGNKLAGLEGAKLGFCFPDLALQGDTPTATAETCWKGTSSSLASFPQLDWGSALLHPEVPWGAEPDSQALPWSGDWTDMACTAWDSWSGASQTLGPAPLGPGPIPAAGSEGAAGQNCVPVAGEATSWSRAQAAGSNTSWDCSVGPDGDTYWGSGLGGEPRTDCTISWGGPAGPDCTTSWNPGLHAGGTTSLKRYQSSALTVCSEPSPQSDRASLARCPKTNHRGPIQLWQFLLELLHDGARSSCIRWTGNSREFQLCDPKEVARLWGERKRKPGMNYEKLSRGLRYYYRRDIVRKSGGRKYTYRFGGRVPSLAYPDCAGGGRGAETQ
Conditions: protein: recombinant; tags: N-terminal GST; dsDNA, one strand shown. A digest of the protocol: as §1

The next assay has as its target T5, ELF3 (Homo sapiens, UniProt P78545 1-371).
T5 sequence: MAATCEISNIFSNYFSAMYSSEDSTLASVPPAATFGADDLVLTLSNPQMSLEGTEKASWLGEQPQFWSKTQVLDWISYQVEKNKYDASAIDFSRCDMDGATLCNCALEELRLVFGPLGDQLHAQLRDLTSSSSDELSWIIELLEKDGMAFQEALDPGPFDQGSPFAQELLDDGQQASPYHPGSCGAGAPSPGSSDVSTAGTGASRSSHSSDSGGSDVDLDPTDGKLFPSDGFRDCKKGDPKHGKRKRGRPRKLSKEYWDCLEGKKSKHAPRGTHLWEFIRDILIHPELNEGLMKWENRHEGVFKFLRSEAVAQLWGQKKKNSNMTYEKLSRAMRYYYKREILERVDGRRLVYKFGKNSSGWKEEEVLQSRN
The conditions noted are these: protein: recombinant; tags: N-terminal GST; dsDNA, one strand shown. In short, it runs like this:
as §1

The next assay concerns the target CRX (Homo sapiens, UniProt O43186 1-299). Conditions: protein: recombinant; tags: N-terminal GST; dsDNA, one strand shown. A digest of the protocol:
as §1

In a further assay the target is ETV1 (Homo sapiens, UniProt P50549 1-477). The conditions noted are these: protein: recombinant; tags: N-terminal GST; dsDNA, one strand shown. A digest of the protocol: as §1
Chain of ETV1 (P50549 whole entry): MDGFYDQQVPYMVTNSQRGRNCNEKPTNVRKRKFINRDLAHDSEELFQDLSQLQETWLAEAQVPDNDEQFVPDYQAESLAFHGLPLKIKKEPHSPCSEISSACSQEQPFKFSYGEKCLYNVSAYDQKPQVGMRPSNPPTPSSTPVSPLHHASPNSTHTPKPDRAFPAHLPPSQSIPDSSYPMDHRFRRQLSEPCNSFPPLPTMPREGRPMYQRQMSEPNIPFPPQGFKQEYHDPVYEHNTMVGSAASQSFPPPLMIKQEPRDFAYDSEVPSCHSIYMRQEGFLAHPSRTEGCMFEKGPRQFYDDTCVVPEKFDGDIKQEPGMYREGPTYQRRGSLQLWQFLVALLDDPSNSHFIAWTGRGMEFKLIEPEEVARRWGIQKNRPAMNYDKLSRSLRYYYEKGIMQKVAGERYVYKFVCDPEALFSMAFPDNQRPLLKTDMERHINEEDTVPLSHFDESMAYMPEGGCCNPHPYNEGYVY
In a further assay the target is T6, ERF (Homo sapiens, UniProt P50548 1-548).
T6 sequence: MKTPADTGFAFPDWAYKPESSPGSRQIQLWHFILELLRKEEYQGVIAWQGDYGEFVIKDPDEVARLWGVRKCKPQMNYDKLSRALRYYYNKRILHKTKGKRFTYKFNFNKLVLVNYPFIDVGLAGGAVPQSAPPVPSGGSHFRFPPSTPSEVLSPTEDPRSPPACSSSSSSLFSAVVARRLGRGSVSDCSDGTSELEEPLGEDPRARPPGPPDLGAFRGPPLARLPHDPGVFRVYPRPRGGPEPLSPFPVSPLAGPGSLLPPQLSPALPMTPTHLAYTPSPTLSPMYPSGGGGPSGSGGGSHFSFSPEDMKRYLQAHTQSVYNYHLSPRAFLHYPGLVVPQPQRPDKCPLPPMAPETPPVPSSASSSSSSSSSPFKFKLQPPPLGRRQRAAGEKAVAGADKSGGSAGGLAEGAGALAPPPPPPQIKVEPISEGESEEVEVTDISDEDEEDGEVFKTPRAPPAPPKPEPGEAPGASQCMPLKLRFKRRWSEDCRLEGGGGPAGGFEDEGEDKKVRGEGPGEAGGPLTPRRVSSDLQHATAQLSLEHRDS
The conditions noted are these: protein: recombinant; tags: N-terminal GST; dsDNA, one strand shown. In short, it runs like this: as §1

For another assay, the target named is T7, ETV3L (Homo sapiens, UniProt Q6ZN32 1-361).
T7 sequence: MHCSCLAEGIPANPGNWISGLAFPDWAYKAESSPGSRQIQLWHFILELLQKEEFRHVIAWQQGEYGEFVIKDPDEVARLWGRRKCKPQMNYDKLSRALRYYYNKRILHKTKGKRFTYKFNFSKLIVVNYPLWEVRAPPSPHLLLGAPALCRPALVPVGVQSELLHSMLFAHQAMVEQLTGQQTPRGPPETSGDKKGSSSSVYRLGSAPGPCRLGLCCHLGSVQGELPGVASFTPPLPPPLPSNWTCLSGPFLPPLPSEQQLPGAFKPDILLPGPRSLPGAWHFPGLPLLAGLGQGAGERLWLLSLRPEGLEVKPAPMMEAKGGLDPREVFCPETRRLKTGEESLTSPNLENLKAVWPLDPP
Conditions: protein: recombinant; tags: N-terminal GST; dsDNA, one strand shown. A digest of the protocol:
as §1

The target in another assay is T8, ETS2 (Homo sapiens, UniProt P15036 1-469).
T8 sequence: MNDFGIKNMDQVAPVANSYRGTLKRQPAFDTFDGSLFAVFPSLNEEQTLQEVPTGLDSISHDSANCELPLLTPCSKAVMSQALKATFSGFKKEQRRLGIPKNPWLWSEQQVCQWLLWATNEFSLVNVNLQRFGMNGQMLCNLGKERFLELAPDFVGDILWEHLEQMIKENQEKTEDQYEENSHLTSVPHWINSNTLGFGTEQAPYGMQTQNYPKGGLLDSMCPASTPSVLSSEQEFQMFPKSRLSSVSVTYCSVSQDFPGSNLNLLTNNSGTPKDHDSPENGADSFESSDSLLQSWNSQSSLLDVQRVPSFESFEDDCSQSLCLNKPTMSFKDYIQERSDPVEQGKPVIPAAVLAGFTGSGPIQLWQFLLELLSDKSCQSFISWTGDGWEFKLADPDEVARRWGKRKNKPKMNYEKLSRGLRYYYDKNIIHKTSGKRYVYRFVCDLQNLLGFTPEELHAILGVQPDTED
Conditions: protein: recombinant; tags: N-terminal GST; dsDNA, one strand shown. In short, it runs like this:
as §1

A further assay addresses T9, SPDEF (Homo sapiens, UniProt O95238 1-335).
T9 sequence: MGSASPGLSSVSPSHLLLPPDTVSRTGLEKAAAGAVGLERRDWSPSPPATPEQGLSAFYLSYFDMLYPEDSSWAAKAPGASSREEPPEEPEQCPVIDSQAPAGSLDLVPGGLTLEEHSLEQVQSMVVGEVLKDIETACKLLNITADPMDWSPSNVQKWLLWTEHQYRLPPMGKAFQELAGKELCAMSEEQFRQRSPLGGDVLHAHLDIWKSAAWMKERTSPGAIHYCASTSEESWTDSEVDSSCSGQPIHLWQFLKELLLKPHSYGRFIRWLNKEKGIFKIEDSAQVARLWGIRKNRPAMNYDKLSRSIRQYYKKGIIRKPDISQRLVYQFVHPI
The conditions noted are these: protein: recombinant; tags: N-terminal GST; dsDNA, one strand shown. A digest of the protocol: as §1

A further assay deals with T10, ETV7 (Homo sapiens, UniProt Q9Y603 1-341).
T10 sequence: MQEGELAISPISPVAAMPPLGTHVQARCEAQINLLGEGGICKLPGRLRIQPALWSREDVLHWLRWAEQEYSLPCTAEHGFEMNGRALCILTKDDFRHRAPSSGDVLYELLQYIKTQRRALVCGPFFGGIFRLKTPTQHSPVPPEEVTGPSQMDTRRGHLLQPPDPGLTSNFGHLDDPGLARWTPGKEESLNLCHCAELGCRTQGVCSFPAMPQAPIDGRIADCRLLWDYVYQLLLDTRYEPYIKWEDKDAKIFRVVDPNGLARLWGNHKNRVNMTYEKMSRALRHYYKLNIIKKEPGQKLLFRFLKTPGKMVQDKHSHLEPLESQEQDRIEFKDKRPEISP
Conditions: protein: recombinant; tags: N-terminal GST; dsDNA, one strand shown. In short, it runs like this: as §1

The target in a further assay is T11, ELF5 (Homo sapiens, UniProt Q9UKW6-2 1-255).
T11 sequence: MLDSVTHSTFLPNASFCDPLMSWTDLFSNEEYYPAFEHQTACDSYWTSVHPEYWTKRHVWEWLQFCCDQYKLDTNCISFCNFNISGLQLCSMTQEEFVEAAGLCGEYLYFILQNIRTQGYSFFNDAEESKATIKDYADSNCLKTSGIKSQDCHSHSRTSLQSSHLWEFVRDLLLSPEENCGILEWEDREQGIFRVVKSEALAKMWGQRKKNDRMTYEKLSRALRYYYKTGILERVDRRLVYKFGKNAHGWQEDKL
Conditions: protein: recombinant; tags: N-terminal GST; dsDNA, one strand shown. A digest of the protocol:
as §1

The target of the next assay is T12, ETV3 (Homo sapiens, UniProt P41162-2 1-143).
T12 sequence: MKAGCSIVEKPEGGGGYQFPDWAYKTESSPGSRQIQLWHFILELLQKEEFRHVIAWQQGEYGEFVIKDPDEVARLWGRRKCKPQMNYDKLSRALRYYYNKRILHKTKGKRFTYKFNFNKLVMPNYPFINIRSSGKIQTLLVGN
Conditions: protein: recombinant; tags: N-terminal GST; dsDNA, one strand shown. In short, it runs like this: as §1

The target in the next assay is ETV6 (Homo sapiens, UniProt P41212 1-452). The conditions noted are these: protein: recombinant; tags: N-terminal GST; dsDNA, one strand shown. A digest of the protocol:
as §1

Chain of HSF1 (Q00613 whole entry): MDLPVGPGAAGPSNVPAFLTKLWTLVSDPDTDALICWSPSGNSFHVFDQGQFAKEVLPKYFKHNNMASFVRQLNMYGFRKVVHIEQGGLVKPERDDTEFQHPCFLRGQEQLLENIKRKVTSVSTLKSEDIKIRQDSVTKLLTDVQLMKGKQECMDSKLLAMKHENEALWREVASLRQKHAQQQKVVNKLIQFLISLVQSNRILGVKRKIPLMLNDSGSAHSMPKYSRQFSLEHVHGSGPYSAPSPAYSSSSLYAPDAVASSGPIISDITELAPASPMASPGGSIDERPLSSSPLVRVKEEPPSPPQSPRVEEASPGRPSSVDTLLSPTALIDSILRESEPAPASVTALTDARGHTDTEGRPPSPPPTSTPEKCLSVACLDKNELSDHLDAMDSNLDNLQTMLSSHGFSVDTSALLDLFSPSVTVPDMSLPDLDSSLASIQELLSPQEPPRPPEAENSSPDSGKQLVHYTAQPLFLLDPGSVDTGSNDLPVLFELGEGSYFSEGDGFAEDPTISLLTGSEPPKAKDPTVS
Chain of ETV5 (P41161 whole entry): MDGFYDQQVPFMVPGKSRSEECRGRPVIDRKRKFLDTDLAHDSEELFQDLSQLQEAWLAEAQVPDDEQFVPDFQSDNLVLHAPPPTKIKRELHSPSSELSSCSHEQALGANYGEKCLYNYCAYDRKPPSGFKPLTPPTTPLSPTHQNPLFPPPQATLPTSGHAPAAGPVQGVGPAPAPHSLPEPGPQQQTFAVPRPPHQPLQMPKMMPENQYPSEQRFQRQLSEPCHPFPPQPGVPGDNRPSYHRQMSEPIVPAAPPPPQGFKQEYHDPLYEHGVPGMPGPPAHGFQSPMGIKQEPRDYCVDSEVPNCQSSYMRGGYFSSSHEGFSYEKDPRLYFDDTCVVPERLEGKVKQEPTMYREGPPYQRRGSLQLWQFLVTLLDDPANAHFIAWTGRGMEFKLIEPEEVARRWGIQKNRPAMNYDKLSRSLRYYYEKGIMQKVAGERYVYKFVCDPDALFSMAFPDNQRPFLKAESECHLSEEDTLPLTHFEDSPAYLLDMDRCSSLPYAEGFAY
Chain of CRX (O43186 whole entry): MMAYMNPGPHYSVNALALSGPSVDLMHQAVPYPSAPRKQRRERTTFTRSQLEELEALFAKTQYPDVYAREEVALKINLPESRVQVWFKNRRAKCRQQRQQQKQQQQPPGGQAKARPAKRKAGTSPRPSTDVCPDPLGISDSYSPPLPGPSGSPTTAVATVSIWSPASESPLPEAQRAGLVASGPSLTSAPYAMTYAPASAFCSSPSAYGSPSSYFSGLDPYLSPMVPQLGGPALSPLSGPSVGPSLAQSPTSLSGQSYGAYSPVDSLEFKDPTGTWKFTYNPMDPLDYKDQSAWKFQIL
Chain of ETV6 (P41212 whole entry): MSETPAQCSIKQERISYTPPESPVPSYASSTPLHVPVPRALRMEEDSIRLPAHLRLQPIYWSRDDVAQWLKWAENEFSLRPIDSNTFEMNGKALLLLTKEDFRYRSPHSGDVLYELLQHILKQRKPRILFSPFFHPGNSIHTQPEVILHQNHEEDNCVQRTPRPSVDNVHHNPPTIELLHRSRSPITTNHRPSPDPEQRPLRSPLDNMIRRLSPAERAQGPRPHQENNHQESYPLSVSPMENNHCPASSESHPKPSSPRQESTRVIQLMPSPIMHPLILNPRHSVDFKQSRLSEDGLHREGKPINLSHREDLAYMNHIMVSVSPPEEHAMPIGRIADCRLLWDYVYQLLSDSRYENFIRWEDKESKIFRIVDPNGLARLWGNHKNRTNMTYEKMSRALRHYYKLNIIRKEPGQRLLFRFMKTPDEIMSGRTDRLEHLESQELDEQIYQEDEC

Turning to CTTATA, the binding signal with FEV was 1.31 fold enrichment (6-mer frequency, TF over GST control); with ETV5, 1.29 fold enrichment (6-mer frequency, TF over GST control); with HSF1, 1.65 fold enrichment (6-mer frequency, TF over GST control); in the assay with SPIC, 1.34 fold enrichment (6-mer frequency, TF over GST control); in the assay with ELF4, 1.32 fold enrichment (6-mer frequency, TF over GST control); with ELK4, 1.38 fold enrichment (6-mer frequency, TF over GST control). Also, the binding signal with ETV2 was 1.15 fold enrichment (6-mer frequency, TF over GST control); with ELF3, 1.37 fold enrichment (6-mer frequency, TF over GST control); in the assay with CRX it was 2.27 fold enrichment (6-mer frequency, TF over GST control); in the assay with ETV1, 1.49 fold enrichment (6-mer frequency, TF over GST control); in the assay with ERF, 1.29 fold enrichment (6-mer frequency, TF over GST control); with ETV3L it was 1.35 fold enrichment (6-mer frequency, TF over GST control). Further, the binding signal in the assay with ETS2 is 1.41 fold enrichment (6-mer frequency, TF over GST control); with SPDEF it was 1.51 fold enrichment (6-mer frequency, TF over GST control); with ETV7, 1.39 fold enrichment (6-mer frequency, TF over GST control); in the assay with ELF5, 1.48 fold enrichment (6-mer frequency, TF over GST control); in the assay with ETV3 it was 1.28 fold enrichment (6-mer frequency, TF over GST control); with ETV6, 1.33 fold enrichment (6-mer frequency, TF over GST control).
